Screening results (PubChem BioAssay)
HCV inh = qHTS Assay for Inhibitors of Hepatitis C Virus (HCV); Huh7.5.1 HCVcc-Cre infection, luciferase reporter, 44 h; Potency, µM (series often up to 41.8 µM), inactives show at the highest dose activity change, negative = inhibition, most hits filed as inhibitors; actives 3.4% (n = 340,000); note: % is set by controls: 0 for no effect and ±100 for the full control effect
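Luciferase read-out (15 sec integration) after a 15 min room-temperature substrate step quantifies HCVcc-Cre infection. Cells, 1,000 per well, had compound added 4 h post-plating, then virus at ~0.5 moi, and were cultured 44 h.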
Pf growth 48h = Primary qHTS for delayed death inhibitors of the malarial parasite plastid, 48 hour incubation | P. falciparum luciferase growth in erythrocytes, 48 h | Potency, µM (series often up to 28.7 µM), without a hit: top-dose activity change, negative = inhibition, most hits filed as inhibitors | actives 5.9% (n = 310,000) | AID 504832, 2011; note: % is set by controls: 0 for no effect and ±100 for the full control effect
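Here the parasites carry a stable luciferase gene and grow inside erythrocytes in Albumax-based RPMI medium with compound for one erythrocytic cycle. Activity is scored as loss of luminescent signal.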
Pf growth 96h = Primary qHTS for delayed death inhibitors of the malarial parasite plastid, 96 hour incubation; P. falciparum luciferase reporter growth, 96 h; Potency, µM (titrated, usually from 28.7 µM), without a hit: at the top dose activity change, negative = inhibition, hits mostly inhibitors; actives 6.9% (n = 320,000); note: % is set by controls: 0 for no effect and ±100 for the full control effect
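P. falciparum expressing integrated firefly luciferase, in erythrocytes at 2% hematocrit, 0.05% parasitemia, incubated with compounds 96 h at 37 C, 5% CO2. Growth inhibition read as loss of luminescence; two-generation exposure targets delayed-death apicoplast inhibitors.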
Vaccinia mCherry = qHTS for Stage-Specific Inhibitors of Vaccinia Orthopoxvirus: mCherry Reporter Primary qHTS. Vaccinia virus mCherry reporter infection, fluorescence. Potency, µM (doses to about 36.5 µM), for inactives: at the top dose activity change, negative = inhibition, most hits filed as inhibitors. actives 0.63% (n = 310,000). AID 720579, 2013; calls by dose curve; tested in A549 cells; note: % is set by controls: 0 for no effect and ±100 for the full control effect; nearly all actives have a fitted effect of over 35% in size
VACV Venus inh = qHTS for Stage-Specific Inhibitors of Vaccinia Orthopoxvirus: Venus Reporter Primary qHTS | Vaccinia virus Venus reporter expression, fluorescence | Potency, µM (top dose mostly 36.5 µM), for inactives: top-dose activity change, negative = inhibition, most hits filed as inhibitors | actives 0.46% (n = 330,000) | AID 720580, 2013; calls by dose curve; tested in A549 cells; note: % is set by controls: 0 for no effect and ±100 for the full control effect; nearly all actives have a fitted effect of over 30% in size
NS1 inh = qHTS Assay for Inhibitors of Influenza NS1 Protein Function. Potency, µM (top dose mostly 46.1 µM), inactives show top-dose activity, positive = more growth. actives 0.4% (n = 270,000). AID 2326, 2010; calls by dose curve; note: actives are rising curves; nearly all actives have a fitted effect of over 50% in size
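Recovery from NS1-induced slow growth read by OD600 in budding yeast switched to galactose assay medium (pH 6.0, -URA) at 1:100 dilution. Compound 23 nl per well; the matching strain lacking NS1 serves as control.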
An asterisk follows results filed as active; i = inactive; ? = inconclusive; . = not tested or not shown; ! = not active in a repeat; [ ] = remark or other dose. A selection: hits, their analogues and other compounds. The true share with any hit is near 11%. Unless noted, calls come from the whole dose curve; as a rule, active = well fitted inhibition curve with a large enough effect; inconclusive = small, poorly fitted or top-dose-only effect, or another doubt; inactive = no such curve, though single readings can be large or run the other way. Potency is the fitted concentration of half-maximal effect.

SMILES | HCV inh | Pf growth 48h | Pf growth 96h | Vaccinia mCherry | VACV Venus inh | NS1 inh
Cn1c(C(=O)O)cc2cc(Oc3ccccc3)ccc21 | 8.0% | -3.5% | 7.9% | . | . | -84.0%
CCCN(CCC)S(=O)(=O)c1ccc(C(=O)Nc2cccc(-c3nc4ccccc4[nH]3)c2)cc1 | . | . | . | -18.0% | -21.4% | .
C=CCn1c(SCc2cc(=O)n3cc(C)ccc3n2)nnc1-c1ccc(F)cc1 | 1.6% | -27.2% | 5.22µM* | -21.9% | -13.3% | -16.0%
CC1(C)Oc2ccc3ccc(=O)oc3c2/C(=C/Nc2ccccn2)C1=O | ? | -3.5% | ? | -8.6% | -9.9% | 0.6%
COC(=O)N/N=C/c1cccc([N+](=O)[O-])c1 | -0.4% | 61.7% | 2.5% | -1.7% | 5.6% | -3.5%
Cc1cccc(Cn2cccc(C(=O)Nc3cc(C)on3)c2=O)c1 | . | . | . | -22.2% | -5.8% | .
C/C(=N\Nc1nncc2ccccc12)c1cccc(OC(F)F)c1 | ? | 139.6% | 287.6% | ? | -16.7% | -15.7%
COc1ccc(-c2cc3c(nn2)-c2ccccc2C3=O)cc1 | 6.8% | 18.8% | 1.85µM* | -2.5% | 2.2% | .
CCCCSc1nc2c(cc1C#N)CCC2 | 22.4µM* | ? | ? | i | -1.3% | -4.7%
Fc1cccc(/C=C2\CCCC3=C2NC(=S)NC3c2cccc(F)c2)c1 (configuration not stated) | 8.91µM* | 2.62µM* | 4.15µM* | . | . | 7.0%
Cc1nc(-c2ccc(F)cc2)c(CC(=O)N(C)CC(=O)Nc2ccccc2C(F)(F)F)s1 | ? | -9.3% | -3.0% | i | -18.3% | .
COc1ccc(Cl)cc1NC(=O)N1CCN(c2ccccc2OC)CC1 | -12.9% | 6.57µM* | ? | -15.1% | -26.3% | -1.7%
O=C(CSc1nnc(NC(=O)c2cccc(Br)c2)s1)NCC1CCCO1 (configuration not stated) | 8.6% | 31.3% | 3.5% | i | -10.4% | 16.7%
O=C(Nc1ccccc1C(=O)NC1CCCCC1)c1ccccc1 | -27.8% | ? | 6.57µM* | . | . | -15.9%
CN1/C(=C\C=C2/C(=O)Oc3ccccc3C2=O)C(C)(C)c2ccccc21 | -3.5% | 11.7µM* | ? | 202.2% | i | -0.1%
CC(C)=CCC/C(C)=C/CNC(=O)C[C@H]1C[C@H](C(=O)N2CCOCC2)[C@@]2(C)c3[nH]c4cc(-c5ccco5)ccc4c3CCN2C1=O | ? | . | . | ? | 11.2µM* | .
COc1ccc(C2c3ccc(O)cc3Oc3ncn4nc(-c5ccco5)nc4c32)cc1OC (configuration not stated) | -27.8% | ? | -1.7% | 18.8% | -7.2% | 2.3%
CC(Sc1nnc(-c2ccccc2)c(-c2ccccc2)n1)C(=O)Nc1ncc(Cl)cc1Cl (configuration not stated) | ? | -17.1% | ? | i | -0.1% | -23.4%
COc1ccc(/C=N/NC(=O)c2ccncc2)cc1Cn1nc([N+](=O)[O-])c(Br)c1C | 17.4% | ? | 4.15µM* | -11.6% | -4.3% | .
COc1ccc(Cl)cc1Nc1nc(NCCO)nc(N2CCCC2)n1 | ? | ? | 34.6% | -12.7% | -16.6% | -4.3%
Cc1ccc(Cn2c(=O)n(CCc3ccc(Cl)cc3)c(=O)c3ccccc32)cc1 | . | . | . | -7.4% | 5.3% | .
O=C(NCc1cccnc1)c1ccc(-c2ccc(Cl)cc2)o1 | ? | -15.3% | -0.5% | . | . | -0.1%
CCOc1ccccc1N1CCN(C(=S)NC(=O)C23CC4CC(CC(C4)C2)C3)CC1 | 30.2% | 8.28µM* | ? | -4.4% | -21.1% | 1.5%
Cn1c(-c2ccc(C#N)cc2)c(C#Cc2ccccc2)c2ccccc21 | 22.4µM* | . | . | i | -7.8% | .
COCCCNC(=O)CSc1nc2ccccc2c(=O)n1Cc1ccc2c(c1)OCO2 | 0.0% | ? | -5.4% | i | -3.9% | .
SMILES | HCV inh | Pf growth 48h | Pf growth 96h | Vaccinia mCherry | VACV Venus inh | NS1 inh
C[C@H]1[C@H](OC(=O)CCC(=O)NCc2ccc(C(=O)O)cc2)O[C@@H]2O[C@@]3(C)CC[C@H]4[C@H](C)CC[C@@H]1C24OO3 | ? | 0.0185µM* | 0.0033µM* | -9.8% | 0.4% | -94.7%
Cc1ccc(O)c(C(=O)c2cnc3c(c2)COc2ccc(C)cc2-3)c1 | ? | 13.1µM* | ? | . | -13.0% | 2.5%
CCCCNCCCOc1ccc(C)cc1Br | -14.9% | ? | 2.33µM* | -29.1% | -14.3% | 4.6%
COc1cccc(C2CC(c3cccc(NS(C)(=O)=O)c3)=NN2C(=O)c2ccccc2)c1OC (configuration not stated) | ? | 1.85µM* | ? | -0.4% | -19.5% | ?
CC(O)c1nc2cc([N+](=O)[O-])ccc2n1Cc1ccccc1 (configuration not stated) | -21.5% | 13.1µM* | -13.9% | . | . | 15.3%
Cn1c(SCC(=O)Nc2ccccc2-c2ccccc2)nnc1-c1ccco1 | -1.8% | . | ? | -16.5% | -14.1% | -14.9%
O=C(O)C(CCCCN1C(=O)c2ccccc2C1=O)N1C(=O)c2ccccc2C1=O (configuration not stated) | -11.1% | 31.3% | 10.4µM* | . | -12.4% | 6.8%
Clc1ccc(C2=C3CCCCn4c(-c5ccccc5)c[n+](c43)C2)cc1 | -18.1% | 10.4µM* | ? | -15.7% | -12.0% | ?
CC(NC(=O)CCNC(=O)c1ccccc1Cl)C1CC2CCC1C2 (configuration not stated) | -5.9% | 5.2% | -24.2% | . | . | 12.5%
CC(C)N1CCc2c(sc(NC(=O)c3cc(-c4cccs4)nc4ccccc34)c2C(N)=O)C1 | 10µM* | ? | ? | ? | ? | 4.3%
COc1ccc(CNc2oc(-c3ccccc3)nc2C#N)cc1 | -14.2% | 20.2% | 8.28µM* | 7.4% | -0.7% | -55.8%
CCN(CC)S(=O)(=O)c1cc(NC(=O)C2=COCCO2)ccc1Cl | 3.7% | ? | 2.2% | -2.0% | -15.5% | .
Cc1cccc(OC(=O)c2sc(Cl)nc2C)c1 | 28.4% | -6.8% | -21.8% | -9.3% | -5.6% | -1.5%
COc1cc(O)c(C(CC(=O)N2CCCC2)c2ccc3c(c2)OCO3)c(OC)c1 (configuration not stated) | 7.0% | ? | ? | i | -13.6% | 3.3%
COc1cc(/C=N/c2oc(C)c(C)c2C#N)cc(Br)c1O | 12.2% | 10.8% | -28.4% | . | . | 3.2%
COC(=O)c1ccc(CNC(=O)Cn2cnc3c(NCc4ccccc4)ncnc32)cc1 | -13.0% | . | . | -15.2% | -20.1% | .
CCOc1ccc(CSCCNC(=S)Nc2ccc(OC)cc2)cc1 | 10µM* | 8.28µM* | ? | . | . | 0.4%
CN(C(=O)/C=C/c1ccc([N+](=O)[O-])s1)c1ccccc1 | 22.4µM* | ? | ? | . | . | .
C[C@]12c3[nH]c4cc(-c5ccco5)ccc4c3CCN1C(=O)[C@@H](CC(=O)NCc1cccc(C(F)(F)F)c1)C[C@@H]2C(=O)N1CCCCC1 | ? | . | . | 11.2µM* | ? | .
